Among the data in PubChem BioAssay AID602393 (Broad Institute, 2012) are reporter increase values, retold here.

The campaign covered roughly 350,000 compounds. About 7,000 (2%) were called active. This is one part of a sample in which actives are shown more often than they occur. A number with no mark means an inactive call. No stated cut-off is given here; in the data, active means activation above about 40%; inconclusive means no clear call, values can overlap the other calls; inactive means below that.

This experiment in a line: raisers of Bmi1 knock-in reporter signal – mouse ES cells, Bmi1 luciferase knock-in, single point, esBAF inhibitor project, primary screen (AID 602393).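 Further: 0% = median of the plate's neutral control wells and 100% = double that signal; a rise in the Bmi1 reporter signal indicates esBAF inhibition.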 The note with it: 24 h, at 12.5 µM, stronger effect = higher value, 100% = twice the neutral-well signal.
For `C[C@H](CO)N1C[C@H](C)[C@@H](CN(C)CC2CC2)OCCCC[C@H](C)Oc2ccc(NC(=O)Nc3ccccc3)cc2C1=O`, the reporter increase was 2.38%. With `COc1ccc(C2CC(=O)NC(=O)C2)cc1` the figure was -4.89%; with `Cc1ccc(-c2csc(NC(=O)c3cccs3)n2)cc1`, 53.5% (active); with `CC(C)NC(=O)N(C)C[C@@H]1Oc2c(cccc2N(C)C)C(=O)N([C@@H](C)CO)C[C@H]1C`, -5.01%.

In the case of `COc1ccc(S(=O)(=O)N(C)C[C@H]2OCCCC[C@@H](C)Oc3ccc(NS(=O)(=O)c4ccc(C)cc4)cc3C(=O)N([C@@H](C)CO)C[C@@H]2C)cc1`, the reporter increase was 7.8%. With `FC(F)(F)c1ccccc1Cc1c(-c2ccccc2)nc2c3ccccc3ccn12` the figure was 3.35%. As to `CCN(c1cccc(C)c1)S(=O)(=O)c1ccc(-c2coc(C)n2)cc1`, the reporter increase was 2.04%. `CC(Cc1cccs1)NC(=O)c1cccc(Cl)c1` (centres undefined): the reporter increase was 59.9% (active).

As to `O=C(C[C@H]1CC[C@H]2[C@@H](COC[C@@H](O)CN2C(=O)c2ccc3c(c2)OCO3)O1)NC1Cc2ccccc2C1`, the reporter increase is -0.266%. For `O=C(c1nnc(-c2ccc(Cl)cc2)o1)C1CCCC1` the value was 19.6%; for `C[C@@H]1CN([C@H](C)CO)C(=O)c2cc(C#CC3(O)CCCC3)cnc2O[C@H]1CN(C)C(=O)C1CCC1`, 2.77%; for `O=C([C@@H]1[C@@H](CO)[C@@H]2Cn3c(ccc(C4=CCCC4)c3=O)[C@H]1N2C(=O)c1ccncc1)N1CCCCC1`, -2.02%. For `CCOC(=O)C1(Cc2cccc(OC)c2)CCCN(C(=O)CCSC)C1` (centres undefined) the value was 51.6% (active); for `Cc1ccccc1C(=O)NC(=S)NC1CC1`, 19.1%; for `C[C@@H](NC(=O)C[C@H]1CC[C@H](NS(=O)(=O)c2cccc(F)c2)[C@H](CO)O1)c1ccccc1`, -2.73%. With `CCC(=O)N1C[C@@H](C)[C@@H](OC)CN(C)C(=O)c2ccc(NC(=O)Nc3ccccc3)cc2OC[C@H]1C` the figure was 0.261%; with `N#CC(=C1CCCC1)c1nc(-c2ccc(Cl)cc2)cs1`, 58.5% (active); with `O=C(COC(=O)c1ccc(O)cc1O)NC(=O)c1ccccc1`, -3.35%.

On to `COc1ccc(S(=O)(=O)Nc2cccc3c2O[C@@H](CN(C)C(=O)NC(C)C)[C@H](C)CN([C@@H](C)CO)C3=O)cc1`, for which the reporter increase is -7.18%.

Take `C[C@@H]1CCCCO[C@H](CN(C)Cc2ccc(C(F)(F)F)cc2)[C@H](C)CN([C@@H](C)CO)C(=O)c2cc(N(C)C)ccc2O1`: the reporter increase is 0.085%. For `CCN1[C@@H]2Cn3c(ccc(-c4cccnc4)c3=O)[C@H]1[C@@H](C(=O)NC1CCCCC1)[C@@H]2CO`, the reporter increase was -4.32%.

In the case of `COCC(=O)Nc1ccc2c(c1)OC[C@H](C)N(Cc1ccccc1OC)C[C@@H](C)[C@@H](OC)CN(C)C2=O`, the reporter increase is 0.256%.

As to `COCC1CCN(C(=O)c2ccc3oc(Cc4ccccc4)nc3c2)C1` (centres undefined), the reporter increase was 22.8%. As to `COc1ccccc1CNC(=O)COC(=O)c1sc(C)nc1C`, the reporter increase is 6.65%.

`C[C@H](CO)N1C[C@H](C)[C@H](CN(C)Cc2ccccn2)Oc2ncc(C#CCc3ccccc3)cc2C1=O`: the reporter increase was -3.58%. With `COC(=O)CNC(=O)c1ccccc1[N+](=O)[O-]`, the reporter increase was -1.18%. On to `O=C(O)C1CCN(C(=O)OCc2ccccc2)CC1`, for which the reporter increase is 59.3% (active). For `CCOc1ccc(-n2c(SCC(=O)Nc3ccc(OC)cc3)nc3sc4c(c3c2=O)CCN(C)C4)cc1` the value was 1.84%; for `CCOC(=O)c1c(N)nn(C(=O)c2ccccc2)c1-c1ccccc1`, -1.4%.

Take `O=C(Nc1ccc(Oc2ccccc2)cc1)c1ccco1`: the reporter increase is 45.8% (active).

With `O=S(=O)(c1cccs1)N1CCc2ccccc2C1`, the reporter increase is -5.9%.

As to `CCOc1ccc(-n2c(SCC(=O)OC)nc3sc4c(c3c2=O)CCN(C)C4)cc1`, the reporter increase was 4.82%. For `O=C(O)C1CC=CCC1C(=O)NCCc1ccccc1` (centres undefined), the reporter increase is -11%. For `O=C(C[C@H]1CC[C@@H](NC(=O)Cc2cccnc2)[C@H](CO)O1)Nc1ccc(-c2ccccc2)cc1`, the reporter increase is -2.77%. For `Fc1ccc2cnc(-c3ccccc3)cc2c1`, the reporter increase was 58.8% (active).

For `O=C(Nc1cccc(Cl)c1Cl)c1ccccc1NC(=O)C1CC=CCC1C(=O)O` (centres undefined), the reporter increase is 5.49%. Turning to `CCC(=O)N(C)C[C@H]1Oc2cc(C#CC3CC3)ccc2S(=O)(=O)N([C@@H](C)CO)C[C@@H]1C`, the reporter increase was -1.51%. For `Cc1ccc(S(=O)(=O)NCC[C@@H]2CC[C@H](NC(=O)c3ccccn3)[C@H](CO)O2)cc1`, the reporter increase is 1.61%. With `COc1ccc(-c2nnc(SCC(=O)c3cccs3)o2)c(OC)c1` the figure was 78.8% (active); with `C[C@H](NC(=O)C[C@H]1C=C[C@@H](NC(=O)C2CCOCC2)[C@@H](CO)O1)c1ccccc1`, 1.15%. As for `COCC#Cc1cnc2c(c1)C(=O)N([C@H](C)CO)C[C@H](C)[C@H](CN(C)C(=O)Nc1cc(F)ccc1F)O2`, the reporter increase is -0.321%.

With `NS(=O)(=O)c1ccc2nc(NC(=O)C3=COCCO3)sc2c1`, the reporter increase is -2.59%. With `CCC1([N+](=O)[O-])COC(c2ccc(C(C)C)cc2)OC1` (centres undefined) the figure was 98.9% (active); with `COc1ccc(-c2cc(C(=O)NCCCN3CCOCC3)no2)cc1`, -13.5%; with `CN(C)C(CNC(=O)c1cc2ccccc2o1)c1ccccc1` (centres undefined), 7.21%. For `Oc1ccc(-n2nnnc2SCc2c(F)cccc2Cl)cc1` the value was -6.31%. As to `Cc1ccc(/C=N/NC(=O)c2sccc2OCc2ccc(F)cc2)cc1`, the reporter increase is 53.7% (active). With `CC(OC(=O)CN1C(=O)c2ccccc2C1=O)C(=O)c1ccccc1` (centres undefined) the figure was -0.946%. For `COC(=O)C1CCN(C(=O)c2cc(=O)[nH]c3ccccc23)CC1` the value was -0.707%; for `COc1ccc(N(CCC(=O)NCCc2ccccc2)S(=O)(=O)c2ccc(C)cc2C)cc1`, 77.9% (active).

Take `CN1CCN(S(=O)(=O)c2ccc(NC(=O)c3ccco3)cc2)CC1`: the reporter increase was 7.27%. With `COCC(=O)Nc1ccc2c(c1)C(=O)N(C)C[C@H](OC)[C@@H](C)CN(C(=O)c1cnccn1)[C@H](C)CO2` the figure was -3.88%. With `C[C@@H]1CCCCO[C@@H](CN(C)C(=O)c2ccccc2)[C@@H](C)CN([C@@H](C)CO)C(=O)c2cc(NS(=O)(=O)c3ccccc3)ccc2O1` the figure was 12.6%; with `O=C(CSc1nc2ccccc2c(=O)n1-c1ccccc1F)N1CCOCC1`, -4.38%; with `Cc1ccc(NC(=O)C(=O)NCc2ccco2)c(C)c1`, 47.2% (active).

For `Cc1ccc(S(=O)(=O)N2C[C@H](O)COC[C@@H]3O[C@H](CC(=O)N[C@H]4CCN(Cc5ccccc5)C4)CC[C@H]32)cc1`, the reporter increase is -2.58%. For the compound `Clc1ccccc1-c1cc(COc2ccc3ccccc3c2)no1`, the reporter increase was 9.3%. As for `COc1ccc2oc(=O)cc(-c3cc4ccccc4o3)c2c1`, the reporter increase was -2.86%. For `Cc1csc(NC(=O)Nc2ccccc2[N+](=O)[O-])n1` the value was 60.4% (active); for `CN(C)C(=O)c1cccc(-c2ccc3n(c2=O)C[C@H]2N[C@@H]3[C@@H](C(=O)NC3CCC3)[C@@H]2CO)c1`, -3.26%; for `O=C(c1ccncc1)N1C[C@H]2[C@@H](c3ccccc31)[C@H](CO)N2Cc1ccc(F)cc1`, -3.53%. For `CCc1cccc(NC(=O)COC(=O)c2cc(=O)c3ccccc3o2)c1` the value was 8.66%; for `C[C@@H]1CN([C@H](C)CO)C(=O)Cc2cc(NC(=O)C3CCCCC3)ccc2O[C@@H]1CN(C)S(C)(=O)=O`, -5.11%; for `COc1ccc(C2=NN(C(=O)CSc3nnnn3C)C(c3ccco3)C2)cc1` (centres undefined), 18%.

On to `COc1ccccc1S(=O)(=O)N[C@@H]1CC[C@H](CC(=O)N2CCN(C)CC2)O[C@@H]1CO`, for which the reporter increase was 0.975%.

For the compound `O=C(Nc1ccccc1)c1ccc2nsnc2c1`, the reporter increase is 28.4%. For `Cc1ccc(S(=O)(=O)NCC(=O)Nc2ccc3c(c2)OCCO3)cc1` the value was -6.84%; for `O=C(/C(=C/c1cccc(Cl)c1)c1nc2ccccc2[nH]1)c1ccccc1`, 98.1% (active). With `CO[C@@H]1CN(C)C(=O)c2ccc(NS(C)(=O)=O)cc2OC[C@@H](C)N(CC2CC2)C[C@@H]1C` the figure was 1.93%.

In the case of `CC(=O)NC(c1cccc(F)c1)c1nc(-c2cccc(F)c2)cs1` (centres undefined), the reporter increase was 1.42%. For `C[C@H](CO)N1C[C@H](C)[C@@H](CN(C)C)OCCCC[C@H](C)Oc2ccc(NC(=O)C3CCCCC3)cc2C1=O` the value was -0.46%. For `C[C@@H]1CN([C@H](C)CO)C(=O)c2cc(NC(=O)Cc3ccccc3)ccc2O[C@@H](C)CCCCO[C@H]1CN(C)C(=O)Cc1ccccc1` the value was 4.79%; for `O=C(c1ccco1)N1CCN(c2cccc(Cl)c2)CC1`, 45.4% (active). For `CC(C)c1ccc(S(=O)(=O)NC2CCCC2)cc1` the value was 1.91%; for `O=C(NCCCn1ccnc1)c1ccccc1F`, -2.18%.

Regarding `COc1cc(/C=C(\C#N)c2nc3ccccc3[nH]2)ccc1O`, the reporter increase was 54.9% (active). With `Cc1nnc(NC(=O)c2ccc3nccnc3c2)s1` the figure was 16.2%; with `COc1cccc(NC(=O)C(=O)c2cn(CC(=O)N3CCOCC3)c3ccccc23)c1`, 20.7%. With `Cc1nc(N)sc1-c1ccccc1` the figure was 0.609%.
